Laboratory results as given in the supplement of paper PMC10849652.
The full data set covers some 7,900 targets. This sample favours those with a hit. About 0.6% of all pairs of compound and target were hits. Values without a mark were called inactive.

Columns and labels:
Assay in all cases: log2 fold change, soluble protein after heating vs DMSO (PISA); higher = thermal stabilisation; K562 cells, 10 uM, 30 min; active = over 0.2 and 3.5 SD of the protein, either way, in both replicates (recomputed)
erlotinib = compound: C#Cc1cccc(Nc2ncnc3cc(OCCOC)c(OCCOC)cc23)c1 [erlotinib]
Outline: (§1)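 Values are thermal stability changes relative to control samples and are taken from duplicates. They are stated as log2 fold changes. Before quantification by TMTpro 16plex LC-MS/MS with equalised channel sums, K562 cells at 2×10^6 cells/mL were treated with 10 μM compound for 30 min, heated in aliquots for 3 min across 48°C-58°C, pooled, extracted in PBS with 0.5% NP-40 at 4°C, and centrifuged at 21,000xg for 90 min to give the soluble supernatant.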

[1] = compound: C/C(=N\NC(=O)C1=CC(=CC=C1)S(=O)(=O)N2CCOCC2)/C3=C(C=CC(=C3)Cl)O
Outline: as §1

[2] = compound: C1=CC(=CC=C1C2=NC3=C(N2)C=C(C=C3)C(=O)N)OC4=CC=C(C=C4)Cl
Outline: as §1

[3] = compound: C1=CC2=C(C=CC(=C2)/C=C\3/C(=O)NC(=NCC4=CC=CS4)S3)N=C1
Outline: as §1

[4] = compound: C1=CC2=NC=CN=C2C=C1/C=C/3\C(=O)NC(=O)S3
Outline: as §1

[5] = compound: C1=CC=C(C=C1)C2=NC(=C(N2)C3=CC=NC=C3)C4=CC(=C(C=C4)Cl)O
Outline: as §1

[6] = compound: C1=CC=C2C(=C1)C3=NNC4=CC=CC(=C43)C2=O
Outline: as §1

[7] = compound: C1CCN(C1)C(=O)NC2=CC=CC(=C2)NC3=NC=C(C(=N3)NCCC4=CN=CN4)Br
Outline: as §1

[8] = compound: C1CN(CCC1(CC2=CC=C(C=C2)Cl)N)C3=NC=NC4=C3C=CN4
Outline: as §1

[9] = compound: C1=CC(=C(C=C1Cl)C2=NC3=NC=CN=C3C(=N2)NC4=CC=NC=C4)F
Outline: as §1

Target: HSPA2 (UniProt P54652)
Chain of UniProt P54652 (P54652 whole entry, looked up): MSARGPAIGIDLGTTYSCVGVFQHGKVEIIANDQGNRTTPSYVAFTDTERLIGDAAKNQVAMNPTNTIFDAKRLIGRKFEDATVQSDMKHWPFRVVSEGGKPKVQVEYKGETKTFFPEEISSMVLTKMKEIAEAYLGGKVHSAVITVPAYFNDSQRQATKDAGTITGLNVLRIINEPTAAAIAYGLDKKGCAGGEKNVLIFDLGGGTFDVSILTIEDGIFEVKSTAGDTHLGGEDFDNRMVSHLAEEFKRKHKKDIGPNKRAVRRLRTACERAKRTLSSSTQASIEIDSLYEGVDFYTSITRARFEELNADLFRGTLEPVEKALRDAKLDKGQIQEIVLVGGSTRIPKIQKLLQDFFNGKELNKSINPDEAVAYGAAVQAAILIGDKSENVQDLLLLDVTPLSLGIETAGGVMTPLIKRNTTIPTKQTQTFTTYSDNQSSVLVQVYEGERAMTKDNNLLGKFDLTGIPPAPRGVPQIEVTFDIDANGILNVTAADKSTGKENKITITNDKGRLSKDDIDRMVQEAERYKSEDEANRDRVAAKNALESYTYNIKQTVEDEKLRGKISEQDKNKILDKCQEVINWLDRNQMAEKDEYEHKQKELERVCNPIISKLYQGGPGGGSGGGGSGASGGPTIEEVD
- log2 fold change (erlotinib): 0.623
- log2 fold change [1]: -0.047
- log2 fold change [2]: -0.182
- log2 fold change [3]: 0.022
- log2 fold change [4]: 0.058
- log2 fold change [5]: -0.095
- log2 fold change [6]: 0.192

Target: IDH3A isoform 2 (UniProt P50213)
- log2 fold change (erlotinib): 0.132
- log2 fold change [1]: -0.572 (active)
- log2 fold change [2]: -0.084
- log2 fold change [3]: 0.135
- log2 fold change [4]: -0.017
- log2 fold change [6]: 0.039
- log2 fold change [7]: -0.052
- log2 fold change [8]: 0.164

Target: FCF1 (UniProt Q9Y324)
- log2 fold change [9]: -0.392
- log2 fold change [5]: -0.075
- log2 fold change [7]: 0.034
- log2 fold change [8]: -0.138

Target: IGF2 isoform 3 (UniProt P01344)
- log2 fold change (erlotinib): -0.098
- log2 fold change [2]: 0.028

Target: GEMIN2 (UniProt O14893)
Chain of UniProt O14893 (O14893 whole entry, looked up): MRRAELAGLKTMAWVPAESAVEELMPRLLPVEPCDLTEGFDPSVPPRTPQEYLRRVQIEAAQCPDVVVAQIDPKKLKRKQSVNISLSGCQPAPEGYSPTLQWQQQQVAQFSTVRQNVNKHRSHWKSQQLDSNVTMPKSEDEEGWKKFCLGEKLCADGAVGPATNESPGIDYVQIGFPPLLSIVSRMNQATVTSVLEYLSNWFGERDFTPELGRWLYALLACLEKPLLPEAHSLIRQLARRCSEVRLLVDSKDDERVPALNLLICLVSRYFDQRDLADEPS
- log2 fold change [1]: -0.086
- log2 fold change [9]: -0.428 (active)
- log2 fold change [3]: 0.057
- log2 fold change [4]: -0.013
- log2 fold change [5]: -0.069
- log2 fold change [6]: -0.042

Target: FCHO1 (UniProt O14526)
- log2 fold change (erlotinib): 0.065
- log2 fold change [1]: 0.104
- log2 fold change [9]: -0.032
- log2 fold change [2]: -0.011
- log2 fold change [3]: 0.07
- log2 fold change [5]: -0.144
- log2 fold change [6]: -0.061
- log2 fold change [7]: -0.005
- log2 fold change [8]: -0.029

Target: GNL3 (UniProt Q9BVP2)
- log2 fold change [1]: -0.562 (active)
- log2 fold change [9]: 0.165
- log2 fold change [3]: 0.149
- log2 fold change [4]: -0.054
- log2 fold change [6]: 0.053
- log2 fold change [7]: -0.048
- log2 fold change [8]: 0.142

Target: FUNDC1 (UniProt Q8IVP5)
Chain of UniProt Q8IVP5 (Q8IVP5 whole entry, looked up): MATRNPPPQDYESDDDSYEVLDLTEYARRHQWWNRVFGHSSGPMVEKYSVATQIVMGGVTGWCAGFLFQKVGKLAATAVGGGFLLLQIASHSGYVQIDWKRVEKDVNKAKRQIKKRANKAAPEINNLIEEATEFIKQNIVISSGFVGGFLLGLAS
- log2 fold change [4]: 0.597 (active)

Target: FAT1 (UniProt Q14517)
- log2 fold change (erlotinib): -0.06
- log2 fold change [9]: -0.062
- log2 fold change [2]: 0.161
- log2 fold change [4]: -0.08
- log2 fold change [5]: 0.045
- log2 fold change [7]: -0.123
- log2 fold change [8]: 0.066

Target: FOXO3 (UniProt O43524)
- log2 fold change (erlotinib): 0.026
- log2 fold change [1]: -0.007
- log2 fold change [9]: -0.025
- log2 fold change [2]: -0.079
- log2 fold change [3]: 0.027
- log2 fold change [5]: -0.035
- log2 fold change [6]: 0.038
- log2 fold change [7]: -0.224
- log2 fold change [8]: -0.283

Target: GBA2 (UniProt Q9HCG7)
- log2 fold change (erlotinib): 0.063
- log2 fold change [1]: 0.095
- log2 fold change [9]: 0.04
- log2 fold change [2]: 0.01
- log2 fold change [3]: 0.033
- log2 fold change [4]: -0.023
- log2 fold change [6]: 0.028
- log2 fold change [7]: 0.034
- log2 fold change [8]: 0.104

Target: GDI1 (UniProt P31150)
Chain of UniProt P31150 (P31150 whole entry, looked up): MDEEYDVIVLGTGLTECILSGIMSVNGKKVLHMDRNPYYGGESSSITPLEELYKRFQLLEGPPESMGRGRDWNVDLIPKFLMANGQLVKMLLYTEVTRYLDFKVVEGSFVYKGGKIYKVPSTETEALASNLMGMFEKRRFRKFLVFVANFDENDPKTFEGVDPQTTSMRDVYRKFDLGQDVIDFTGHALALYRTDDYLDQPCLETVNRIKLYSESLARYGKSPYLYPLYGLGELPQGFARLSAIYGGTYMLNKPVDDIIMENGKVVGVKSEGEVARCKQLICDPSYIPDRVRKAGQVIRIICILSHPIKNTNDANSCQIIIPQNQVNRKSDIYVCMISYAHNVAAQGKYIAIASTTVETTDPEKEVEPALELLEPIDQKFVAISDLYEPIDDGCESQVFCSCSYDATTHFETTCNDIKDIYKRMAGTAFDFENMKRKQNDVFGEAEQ
- log2 fold change (erlotinib): -0.009
- log2 fold change [1]: 0.025
- log2 fold change [9]: 0.03
- log2 fold change [2]: 0.014
- log2 fold change [3]: 0.007
- log2 fold change [4]: 0.007
- log2 fold change [5]: -0.021
- log2 fold change [6]: -0.001
- log2 fold change [7]: 0.015
- log2 fold change [8]: 0.008

Target: FGG (UniProt P02679)
- log2 fold change [5]: -0.05

Target: GINS2 (UniProt Q9Y248)
Chain of UniProt Q9Y248 (Q9Y248 whole entry, looked up): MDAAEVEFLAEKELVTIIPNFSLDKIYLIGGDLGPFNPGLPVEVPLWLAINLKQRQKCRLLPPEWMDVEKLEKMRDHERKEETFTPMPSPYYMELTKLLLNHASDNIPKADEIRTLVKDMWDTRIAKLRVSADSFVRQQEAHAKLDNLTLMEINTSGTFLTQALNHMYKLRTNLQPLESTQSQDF
- log2 fold change (erlotinib): 0.076
- log2 fold change [9]: 0.083
- log2 fold change [2]: -0.045
- log2 fold change [4]: -0.008
- log2 fold change [5]: 0.203
- log2 fold change [7]: -0.089
- log2 fold change [8]: -0.034

Target: H3-3A (UniProt P84243)
- log2 fold change (erlotinib): 0.085
- log2 fold change [2]: -0.035
- log2 fold change [4]: -0.1
- log2 fold change [7]: 0.049
- log2 fold change [8]: -0.218

Target: GOLGA8R (UniProt I6L899)
Chain of UniProt I6L899 (I6L899 whole entry, looked up): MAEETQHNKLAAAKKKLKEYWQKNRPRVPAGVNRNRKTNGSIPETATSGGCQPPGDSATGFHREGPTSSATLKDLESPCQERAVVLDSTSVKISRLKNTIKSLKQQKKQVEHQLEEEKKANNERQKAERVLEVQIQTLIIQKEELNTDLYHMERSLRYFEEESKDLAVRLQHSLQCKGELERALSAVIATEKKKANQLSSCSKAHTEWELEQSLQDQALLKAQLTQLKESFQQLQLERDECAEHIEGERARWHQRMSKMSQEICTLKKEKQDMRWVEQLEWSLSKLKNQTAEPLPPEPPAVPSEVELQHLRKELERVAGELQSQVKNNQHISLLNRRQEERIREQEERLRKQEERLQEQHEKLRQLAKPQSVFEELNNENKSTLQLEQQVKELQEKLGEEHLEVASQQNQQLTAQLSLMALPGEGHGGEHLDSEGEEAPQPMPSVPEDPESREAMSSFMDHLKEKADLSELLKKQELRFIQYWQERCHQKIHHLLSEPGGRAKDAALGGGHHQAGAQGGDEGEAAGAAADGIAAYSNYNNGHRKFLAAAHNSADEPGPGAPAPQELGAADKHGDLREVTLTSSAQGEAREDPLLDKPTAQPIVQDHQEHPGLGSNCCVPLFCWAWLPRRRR
- log2 fold change (erlotinib): 0.377
- log2 fold change [1]: -0.394
- log2 fold change [2]: -0.019
- log2 fold change [3]: 0.078
- log2 fold change [4]: -0.008
- log2 fold change [5]: 0.058
- log2 fold change [6]: -0.049
- log2 fold change [7]: -0.097
- log2 fold change [8]: 0.302

Target: FMR1 (UniProt Q06787)
- log2 fold change (erlotinib): -0.301
- log2 fold change [2]: 0.154
- log2 fold change [5]: -0.121

Target: FIZ1 (UniProt Q96SL8)
- log2 fold change [9]: -0.272

Target: FBXO9 (UniProt Q9UK97)
- log2 fold change (erlotinib): -0.017
- log2 fold change [2]: 0.137
- log2 fold change [4]: -0.022
- log2 fold change [5]: 0.03
- log2 fold change [7]: -0.098
- log2 fold change [8]: -0.037

Target: HDAC10 (UniProt Q969S8)
- log2 fold change (erlotinib): 0.065
- log2 fold change [1]: -0.067
- log2 fold change [2]: 0.038
- log2 fold change [3]: -0.277
- log2 fold change [4]: 0.066
- log2 fold change [5]: 0.045
- log2 fold change [6]: -0.072
- log2 fold change [7]: -0.729 (active)
- log2 fold change [8]: 0.333

Target: GAK (UniProt O14976)
Chain of UniProt O14976 (O14976 whole entry, looked up): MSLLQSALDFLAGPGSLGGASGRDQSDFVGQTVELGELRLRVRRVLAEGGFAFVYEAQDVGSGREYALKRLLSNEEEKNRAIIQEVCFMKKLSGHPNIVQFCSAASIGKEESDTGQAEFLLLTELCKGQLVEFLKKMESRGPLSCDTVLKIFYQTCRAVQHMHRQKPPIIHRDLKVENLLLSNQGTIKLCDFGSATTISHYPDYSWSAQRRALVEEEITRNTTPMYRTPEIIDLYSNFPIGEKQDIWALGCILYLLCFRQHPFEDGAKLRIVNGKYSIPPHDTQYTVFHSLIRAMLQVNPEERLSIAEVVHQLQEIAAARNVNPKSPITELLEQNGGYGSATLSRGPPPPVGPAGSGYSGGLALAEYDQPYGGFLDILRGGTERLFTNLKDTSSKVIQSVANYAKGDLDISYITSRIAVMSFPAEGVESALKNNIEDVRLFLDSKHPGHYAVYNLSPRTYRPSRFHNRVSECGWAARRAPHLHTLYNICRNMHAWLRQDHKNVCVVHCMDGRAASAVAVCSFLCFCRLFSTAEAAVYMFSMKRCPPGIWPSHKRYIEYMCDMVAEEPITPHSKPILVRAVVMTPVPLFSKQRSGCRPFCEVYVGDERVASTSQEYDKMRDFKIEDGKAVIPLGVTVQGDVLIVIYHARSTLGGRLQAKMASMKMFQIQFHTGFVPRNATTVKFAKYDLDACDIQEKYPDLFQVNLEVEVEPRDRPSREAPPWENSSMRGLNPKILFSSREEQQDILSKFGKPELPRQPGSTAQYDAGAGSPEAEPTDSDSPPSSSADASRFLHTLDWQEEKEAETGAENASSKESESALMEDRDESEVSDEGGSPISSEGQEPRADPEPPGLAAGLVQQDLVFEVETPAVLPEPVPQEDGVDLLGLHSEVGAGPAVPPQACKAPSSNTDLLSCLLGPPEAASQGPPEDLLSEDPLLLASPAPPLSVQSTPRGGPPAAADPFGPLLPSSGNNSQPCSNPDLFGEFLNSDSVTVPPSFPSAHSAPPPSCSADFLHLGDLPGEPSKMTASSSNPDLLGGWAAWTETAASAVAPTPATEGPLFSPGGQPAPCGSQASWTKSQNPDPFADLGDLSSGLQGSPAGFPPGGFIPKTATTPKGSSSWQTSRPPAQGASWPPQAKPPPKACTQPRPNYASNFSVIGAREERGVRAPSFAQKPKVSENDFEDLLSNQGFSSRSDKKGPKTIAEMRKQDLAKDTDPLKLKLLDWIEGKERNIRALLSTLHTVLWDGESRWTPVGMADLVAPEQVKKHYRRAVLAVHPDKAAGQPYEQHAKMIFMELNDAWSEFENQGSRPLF
- log2 fold change (erlotinib): 0.64
- log2 fold change [1]: -0.78
- log2 fold change [9]: -0.133
- log2 fold change [2]: -0.821
- log2 fold change [3]: 0.527
- log2 fold change [5]: 0.639
- log2 fold change [6]: 0.955
- log2 fold change [7]: 1.08
- log2 fold change [8]: -0.265

Target: HNRNPK isoform 3 (UniProt P61978)
- log2 fold change (erlotinib): 0.101
- log2 fold change [9]: -0.102
- log2 fold change [2]: -0.032
- log2 fold change [4]: 0.06
- log2 fold change [5]: -0.024
- log2 fold change [7]: -0.027
- log2 fold change [8]: -0.052

Target: GTF3A (UniProt Q92664)
- log2 fold change (erlotinib): -0.048
- log2 fold change [1]: -0.117
- log2 fold change [9]: 0.095
- log2 fold change [2]: 0.116
- log2 fold change [3]: 0.157
- log2 fold change [4]: 0.004
- log2 fold change [6]: -0.115
- log2 fold change [7]: -0.019
- log2 fold change [8]: 0.174

Target: HEATR3 (UniProt Q7Z4Q2)
Chain of UniProt Q7Z4Q2 (Q7Z4Q2 whole entry, looked up): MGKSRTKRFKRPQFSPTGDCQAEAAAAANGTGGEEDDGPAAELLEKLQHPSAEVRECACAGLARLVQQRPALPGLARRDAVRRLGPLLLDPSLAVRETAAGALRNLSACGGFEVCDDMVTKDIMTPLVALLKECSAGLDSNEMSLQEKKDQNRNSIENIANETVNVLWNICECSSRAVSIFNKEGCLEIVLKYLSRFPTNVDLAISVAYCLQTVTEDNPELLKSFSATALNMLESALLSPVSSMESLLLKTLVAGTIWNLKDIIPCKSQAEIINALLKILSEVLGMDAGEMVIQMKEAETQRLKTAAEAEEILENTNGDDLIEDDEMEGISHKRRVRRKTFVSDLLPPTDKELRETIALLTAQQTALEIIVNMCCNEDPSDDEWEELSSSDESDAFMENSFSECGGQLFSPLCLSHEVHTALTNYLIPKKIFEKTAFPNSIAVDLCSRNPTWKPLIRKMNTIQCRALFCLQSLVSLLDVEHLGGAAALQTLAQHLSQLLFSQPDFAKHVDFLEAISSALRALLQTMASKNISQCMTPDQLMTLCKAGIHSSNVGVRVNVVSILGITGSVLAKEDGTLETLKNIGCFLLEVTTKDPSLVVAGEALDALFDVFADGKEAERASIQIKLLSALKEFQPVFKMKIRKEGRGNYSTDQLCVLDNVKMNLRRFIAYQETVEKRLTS
- log2 fold change (erlotinib): -0.002
- log2 fold change [9]: -0.013
- log2 fold change [2]: 0.013
- log2 fold change [4]: -0.044
- log2 fold change [5]: 0.062
- log2 fold change [7]: -0.113
- log2 fold change [8]: 0.032

Target: GSE1 (UniProt Q14687)
- log2 fold change [4]: -0.269
- log2 fold change [5]: -0.048

Target: HBZ, A0A494C057
- log2 fold change (erlotinib): 0.141
- log2 fold change [2]: -0.062
- log2 fold change [4]: -0.055

Target: HNRNPUL1 (UniProt M0R247)
- log2 fold change (erlotinib): -0.032
- log2 fold change [1]: -0.317
- log2 fold change [2]: -0.513
- log2 fold change [3]: 0.545
- log2 fold change [6]: -0.419
- log2 fold change [7]: 0.471
- log2 fold change [8]: 0.051

Target: GOLGA6B (UniProt A6NDN3)
Chain of UniProt A6NDN3 (A6NDN3 whole entry, looked up): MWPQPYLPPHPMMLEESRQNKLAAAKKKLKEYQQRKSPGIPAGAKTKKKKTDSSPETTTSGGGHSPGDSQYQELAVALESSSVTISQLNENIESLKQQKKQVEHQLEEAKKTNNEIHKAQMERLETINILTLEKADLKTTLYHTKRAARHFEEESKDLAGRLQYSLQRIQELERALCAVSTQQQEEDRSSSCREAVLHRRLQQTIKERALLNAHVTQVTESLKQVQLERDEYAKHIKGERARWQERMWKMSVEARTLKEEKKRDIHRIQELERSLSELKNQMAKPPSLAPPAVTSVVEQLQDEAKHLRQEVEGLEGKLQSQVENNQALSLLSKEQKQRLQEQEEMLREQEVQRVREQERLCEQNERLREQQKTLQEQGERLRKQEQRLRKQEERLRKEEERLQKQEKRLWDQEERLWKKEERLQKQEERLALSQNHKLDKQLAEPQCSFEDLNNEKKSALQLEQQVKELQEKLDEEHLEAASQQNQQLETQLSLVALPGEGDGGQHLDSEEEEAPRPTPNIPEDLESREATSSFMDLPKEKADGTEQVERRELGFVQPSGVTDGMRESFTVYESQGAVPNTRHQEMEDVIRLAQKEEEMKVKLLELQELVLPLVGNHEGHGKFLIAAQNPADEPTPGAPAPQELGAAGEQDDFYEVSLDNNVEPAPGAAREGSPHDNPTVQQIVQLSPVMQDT
- log2 fold change (erlotinib): -0.069
- log2 fold change [9]: -0.054
- log2 fold change [2]: 0.116
- log2 fold change [4]: 0.036

Target: HSPA8 (UniProt E9PN89)
- log2 fold change (erlotinib): 0.051
- log2 fold change [1]: -0.193
- log2 fold change [9]: -0.191
- log2 fold change [2]: -0.061
- log2 fold change [3]: 0.358
- log2 fold change [4]: 0.06
- log2 fold change [6]: -0.133
- log2 fold change [7]: 0.267
- log2 fold change [8]: -0.027

Target: FRA10AC1 isoform 3 (UniProt Q70Z53)
- log2 fold change (erlotinib): -0.02
- log2 fold change [1]: 0.053
- log2 fold change [9]: -0.059
- log2 fold change [2]: -0.12
- log2 fold change [3]: -0.305
- log2 fold change [4]: 0.033
- log2 fold change [6]: -0.154
- log2 fold change [7]: -0.067
- log2 fold change [8]: 0.126

Target: GPS2 (UniProt Q13227)
- log2 fold change (erlotinib): -0.124
- log2 fold change [9]: 0.066
- log2 fold change [2]: -0.046
- log2 fold change [4]: 0.05
- log2 fold change [5]: -0.046
- log2 fold change [7]: 0.262
- log2 fold change [8]: 0.029

Target: GREB1 (UniProt Q4ZG55)
- log2 fold change (erlotinib): 0.218
- log2 fold change [1]: -0.751 (active)
- log2 fold change [9]: 0
- log2 fold change [2]: -0.132
- log2 fold change [3]: 0.092
- log2 fold change [6]: -0.044
- log2 fold change [7]: -0.06
- log2 fold change [8]: 0.291

Target: GPNMB (UniProt Q14956)
- log2 fold change (erlotinib): 0.286
- log2 fold change [9]: -0.281
- log2 fold change [2]: -0.046
